Reference: PubChem BioAssay (Tox21)
Inconclusive results are not listed. Calls of active or inactive are those of the source. Unless noted, the call rests on the fitted dose curve; in most records, active means well fitted curve in the direction sought with a large enough effect in the repeat runs; inconclusive means weak or mixed curves; inactive means no such curve, though single readings can be large; an effect the other way counts as inactive or inconclusive.

Tests used:
[1] = qHTS assay to identify aromatase inhibitors - cell viability counter screen (AID 743084);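 further: cells stimulated with testosterone during compound exposure; nearly all actives have a fitted effect of over 55% in size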
[2] = target: Aryl hydrocarbon receptor (Homo sapiens) (UniProt P35869); test: qHTS assay to identify small molecule that activate the aryl hydrocarbon receptor (AhR) signaling pathway (AID 743085); further: nearly all actives have a fitted effect of over 15% in size; further: potency means the concentration at half of the fitted maximal effect;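 on activation: HG2L7.5c1 human HepG2 liver cells with stably integrated DRE-driven firefly reporter; series mostly up to about 70 µM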
Procedure, shortened: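 AhR agonist activity is inferred from enhanced light output of a DRE-controlled firefly luciferase reporter in HepG2 cells, measured with ONE-Glo following 24 h treatment at 37C.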

[3] = qHTS assay to identify small molecule that activate the aryl hydrocarbon receptor (AhR) signaling pathway - cell viability counter screen (AID 743086);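 further: HepG2 liver cells carrying the AhR DRE luciferase reporter; series mostly up to about 70 µM; nearly all actives have a fitted effect of over 45% in size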
Procedure, shortened: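 HepG2-AhR-luc (HG2L7.5c1) cells, 4000/well, were preincubated 5 h at 37C, exposed to compound in qHTS format for 24 hr at 37C, then given CellTiter-Fluor for 30 min; viability was read as fluorescence in the reporter wells.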

[4] = target: Peroxisome proliferator-activated receptor gamma (Homo sapiens) (UniProt P37231); test: qHTS assay to identify small molecule antagonists of the peroxisome proliferator-activated receptor gamma (PPARg) signaling pathway (AID 743191; calls by dose curve; further: nearly all actives have a fitted effect of over 30% in size; further: potency means the concentration at half of the fitted maximal effect)
Procedure, shortened: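 GeneBLAzer PPARg UAS-bla HEK293H cells carrying a UAS-driven beta-lactamase reporter were plated at 3000 cells/well, preincubated 5 h at 37C, then given compound for 17 h at 37C; LiveBLAzer B/G FRET substrate was read after 1 h at room temperature.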

[5] = qHTS assay to identify small molecule antagonists of the peroxisome proliferator-activated receptor gamma (PPARg) signaling pathway - cell viability counter screen (AID 743194); further: nearly all actives have a fitted effect of over 55% in size
Procedure, shortened: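 PPARg-UAS-bla HEK293H cells were plated, rested 5 h at 37 C, then treated with compounds plus rosiglitazone (50 nM final) for 17 h at 37 C; viability was then read by CellTiter-Glo luminescence after 30 min at room temperature.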

[6] = qHTS assay for small molecule agonists of the antioxidant response element (ARE) signaling pathway (AID 743202; active means well fitted activation curve with a large enough effect in the signal ratio in the repeat runs, not every such curve was filed as active; the % refers to the signal ratio; further: potency means the concentration at half of the fitted maximal effect)
Procedure, shortened: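 Compounds delivered in DMSO to ARE-bla HepG2 cells (2,000 cells/well, pre-incubated 5 h) and left 16 h at 37 C. LiveBLAzer B/G FRET substrate then added for 2 h at RT before fluorescence reading.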

[7] = qHTS assay for small molecule agonists of the antioxidant response element (ARE) signaling pathway - cell viability counter screen (AID 743203; calls by dose curve; further: nearly all actives have a fitted effect of over 55% in size)
Procedure, shortened: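 CellSensor ARE-bla HepG2 cells, 2,000 per well, rested 5 hrs at 37C/5% CO2, then exposed to compound in DMSO for 16 hrs; viability read as CellTiter-Glo luminescence after 30 min at room temperature, in the reporter wells.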

[8] = qHTS assay for small molecule activators of the heat shock response signaling pathway - cell viability counter screen (AID 743209); further: nearly all actives have a fitted effect of over 50% in size
Procedure, shortened: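 CellSensor HSE-bla HeLa cells, plated overnight at 37 C/5% CO2, were exposed to compounds in DMSO for 5 h at 37 C. Viability was then read in the same wells by CellTiter-Glo luminescence after 30 min at room temperature.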

[9] = qHTS assay to identify small molecule agonists of the peroxisome proliferator-activated receptor delta (PPARd) signaling pathway - cell viability counter screen (AID 743211); further: nearly all actives have a fitted effect of over 55% in size
Procedure, shortened: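 qHTS cell viability: PPARd-bla HEK293H; 17 h cpd, 37C; CellTiter-Glo, luminescence at 30 min RT.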

[10] = target: Peroxisome proliferator-activated receptor delta (Homo sapiens) (UniProt Q03181); test: qHTS assay to identify small molecule antagonists of the peroxisome proliferator-activated receptor delta (PPARd) signaling pathway (AID 743215; active means well fitted inhibition curve with a large enough effect in the signal ratio in the repeat runs, not every such curve was filed as active; the % refers to the signal ratio;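 further: cells stimulated with agonist L165041 at 300 nM final during compound exposure; series mostly up to about 62 µM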)
Procedure, shortened: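 PPARd UAS-bla HEK293H cells were pre-incubated 5 h at 37 C, then given test compounds in DMSO plus agonist L165041 (300 nM final). After 17 h at 37 C, beta-lactamase FRET substrate was added; fluorescence read after 2 h at room temperature.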

[11] = qHTS assay to identify small molecule agonists of the farnesoid-X-receptor (FXR) signaling pathway - cell viability counter screen (AID 743218); further: nearly all actives have a fitted effect of over 45% in size; further: potency means the concentration at half of the fitted maximal effect
Procedure, shortened: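 FXR-UAS-bla HEK 293T cells, plated 5 h at 37 C, were exposed to compounds for 16 h at 37 C. CellTiter-Glo was then added to the same wells as the bla readout; luminescence read after 30 min at room temperature.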

[12] = qHTS assay to identify small molecule antagonists of the farnesoid-X-receptor (FXR) signaling pathway - cell viability counter screen (AID 743221; active means well fitted cell-killing curve with a large enough effect in the repeat runs, not every such curve was filed as active; further: nearly all actives have a fitted effect of over 50% in size)
Procedure, shortened: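 After a 5 h settling period, FXR-bla HEK 293T cells receive compound and chenodeoxycholic acid (50 uM final) and incubate 16 h at 37 C; CellTiter-Glo luminescence, read after 30 min at room temperature, reports cell viability.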

[13] = target: Vitamin D3 receptor (Homo sapiens) (UniProt P11473); test: qHTS assay to identify small molecule agonists of the vitamin D receptor (VDR) signaling pathway (AID 743222; calls by dose curve)
Procedure, shortened: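 VDR-bla cells were plated 4 h at 37C/5% CO2, then exposed to compounds in DMSO for 16 h. After LiveBLAzer B/G FRET substrate addition and 2 h at room temperature, beta-lactamase reporter fluorescence was read.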

[14] = target: Vitamin D3 receptor (Homo sapiens) (UniProt P11473); test: qHTS assay to identify small molecule antagonists of the vitamin D receptor (VDR) signaling pathway (AID 743223; active means well fitted inhibition curve with a large enough effect in the signal ratio in the repeat runs, not every such curve was filed as active; the % refers to the signal ratio)
Procedure, shortened: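 Reporter line VDR-bla; stimulus 1alpha,25-(OH)2 vitamin D3, 3 nM final; compound co-addition, 16 h 37C/5% CO2; LiveBLAzer B/G substrate 2 h RT; fluorescence intensity.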

[15] = qHTS assay for small molecule activators of the heat shock response signaling pathway (AID 743210; active means well fitted activation curve with a large enough effect in the signal ratio in the repeat runs, with a control signal flat, not every such curve was filed as active; the % refers to the signal ratio;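 further: HeLa cells with beta-lactamase reporter driven by heat shock elements; series mostly up to about 63 µM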)
Procedure, shortened: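 Reporter gene assay: HeLa cells stably bearing an HSE-bla construct, compound treatment 5 h at 37 C, LiveBLAzer substrate 2.5 h at RT, fluorescence intensity.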

[16] = qHTS assay to identify small molecule antagonists of the peroxisome proliferator-activated receptor delta (PPARd) signaling pathway - cell viability counter screen (AID 743213); further: nearly all actives have a fitted effect of over 50% in size
Procedure, shortened: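 HEK293H PPARd UAS-bla cells, 5 h pre-incubation, compound + L165041 300 nM final, 17 h 37 C; B/G FRET substrate 2 h RT; then CellTiter-Glo 30 min RT, luminescence.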

[17] = target: Bile acid receptor (Homo sapiens) (UniProt Q96RI1); test: qHTS assay to identify small molecule antagonists of the farnesoid-X-receptor (FXR) signaling pathway (AID 743217; active means well fitted inhibition curve with a large enough effect in the signal ratio in the repeat runs, not every such curve was filed as active; the % refers to the signal ratio)
Procedure, shortened: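 FXR-UAS-bla HEK 293T cells pre-incubated 5 h at 37 °C, then exposed to compounds with chenodeoxycholic acid (50 uM final) for 16 h at 37 °C. Beta-lactamase reporter read by LiveBLAzer B/G FRET substrate fluorescence after 2 h at room temperature.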

[18] = target: Bile acid receptor (Homo sapiens) (UniProt Q96RI1); test: qHTS assay to identify small molecule agonists of the farnesoid-X-receptor (FXR) signaling pathway (AID 743220; active means well fitted activation curve with a large enough effect in the signal ratio in the repeat runs, not every such curve was filed as active; the % refers to the signal ratio)
Procedure, shortened: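 Beta-lactamase reporter under UAS control in GeneBLAzer FXR HEK 293T cells (5000/well) measured with LiveBLAzer FRET substrate after 2 h at room temperature. Compound exposure lasted 16 h at 37C.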

[19] = target: Peroxisome proliferator-activated receptor delta (Homo sapiens) (UniProt Q03181); test: qHTS assay to identify small molecule agonists of the peroxisome proliferator-activated receptor delta (PPARd) signaling pathway (AID 743212; calls by dose curve; further: potency means the concentration at half of the fitted maximal effect)
Procedure, shortened: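 A PPARd-bla HEK293H line with beta-lactamase under an Upstream Activator Sequence is treated with compounds at 37 C. Substrate loading for 2 h at room temperature precedes the fluorescence measurement.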

[20] = target: Peroxisome proliferator-activated receptor gamma (Homo sapiens) (UniProt P37231); test: qHTS assay to identify small molecule agonists of the peroxisome proliferator-activated receptor gamma (PPARg) signaling pathway (AID 743094; active means well fitted activation curve with a large enough effect in the signal ratio in the repeat runs, not every such curve was filed as active; the % refers to the signal ratio)
Procedure, shortened: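 GeneBLAzer PPARg UAS-bla HEK293H cells carrying a stably integrated beta-lactamase reporter were pre-incubated 5 h at 37C, then exposed to compounds in DMSO for 17 h at 37C; LiveBLAzer B/G FRET substrate was added for 1 h at room temperature and fluorescence read.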

Measured: Potency

Peroxisome proliferator-activated receptor delta (Homo sapiens), sequence (Q03181 whole entry, looked up): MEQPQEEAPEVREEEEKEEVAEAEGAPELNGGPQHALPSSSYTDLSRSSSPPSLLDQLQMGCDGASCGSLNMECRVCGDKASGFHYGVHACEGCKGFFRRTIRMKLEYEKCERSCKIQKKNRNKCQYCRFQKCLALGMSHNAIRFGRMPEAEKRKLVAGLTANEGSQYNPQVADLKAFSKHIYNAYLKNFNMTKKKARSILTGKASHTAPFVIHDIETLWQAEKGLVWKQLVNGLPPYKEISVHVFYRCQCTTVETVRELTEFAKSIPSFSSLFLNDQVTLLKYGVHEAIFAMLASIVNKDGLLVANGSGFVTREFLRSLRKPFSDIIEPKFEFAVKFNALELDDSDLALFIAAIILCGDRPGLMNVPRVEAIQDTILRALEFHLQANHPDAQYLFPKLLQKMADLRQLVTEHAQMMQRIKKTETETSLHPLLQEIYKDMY
Vitamin D3 receptor (Homo sapiens), sequence (P11473 whole entry, looked up): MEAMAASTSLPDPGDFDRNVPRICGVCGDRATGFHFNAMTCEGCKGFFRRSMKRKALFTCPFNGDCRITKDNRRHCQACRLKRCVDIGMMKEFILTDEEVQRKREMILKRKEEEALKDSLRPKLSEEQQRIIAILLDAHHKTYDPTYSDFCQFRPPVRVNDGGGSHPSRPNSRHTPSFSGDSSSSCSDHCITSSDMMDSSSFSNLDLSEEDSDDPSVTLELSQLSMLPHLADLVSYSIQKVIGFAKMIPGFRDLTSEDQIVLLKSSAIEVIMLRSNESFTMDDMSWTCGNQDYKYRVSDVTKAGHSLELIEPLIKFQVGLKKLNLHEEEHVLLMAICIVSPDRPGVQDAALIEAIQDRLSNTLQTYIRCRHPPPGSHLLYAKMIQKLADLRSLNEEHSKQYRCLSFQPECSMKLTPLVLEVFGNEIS
Bile acid receptor (Homo sapiens), sequence (Q96RI1 whole entry, looked up): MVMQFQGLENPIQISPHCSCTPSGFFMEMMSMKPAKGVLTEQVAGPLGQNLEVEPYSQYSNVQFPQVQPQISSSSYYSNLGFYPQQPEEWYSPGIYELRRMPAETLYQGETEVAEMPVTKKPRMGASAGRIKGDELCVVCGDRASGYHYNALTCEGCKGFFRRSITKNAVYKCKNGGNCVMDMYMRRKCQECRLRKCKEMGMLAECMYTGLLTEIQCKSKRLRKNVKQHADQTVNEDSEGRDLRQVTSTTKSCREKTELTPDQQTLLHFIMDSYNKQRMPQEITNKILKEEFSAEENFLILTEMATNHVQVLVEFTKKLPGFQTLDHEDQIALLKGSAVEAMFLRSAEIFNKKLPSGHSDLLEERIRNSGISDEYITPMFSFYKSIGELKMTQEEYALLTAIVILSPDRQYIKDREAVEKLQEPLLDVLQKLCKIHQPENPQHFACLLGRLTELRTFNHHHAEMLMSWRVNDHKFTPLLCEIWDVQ
Aryl hydrocarbon receptor (Homo sapiens), sequence (P35869 whole entry, looked up): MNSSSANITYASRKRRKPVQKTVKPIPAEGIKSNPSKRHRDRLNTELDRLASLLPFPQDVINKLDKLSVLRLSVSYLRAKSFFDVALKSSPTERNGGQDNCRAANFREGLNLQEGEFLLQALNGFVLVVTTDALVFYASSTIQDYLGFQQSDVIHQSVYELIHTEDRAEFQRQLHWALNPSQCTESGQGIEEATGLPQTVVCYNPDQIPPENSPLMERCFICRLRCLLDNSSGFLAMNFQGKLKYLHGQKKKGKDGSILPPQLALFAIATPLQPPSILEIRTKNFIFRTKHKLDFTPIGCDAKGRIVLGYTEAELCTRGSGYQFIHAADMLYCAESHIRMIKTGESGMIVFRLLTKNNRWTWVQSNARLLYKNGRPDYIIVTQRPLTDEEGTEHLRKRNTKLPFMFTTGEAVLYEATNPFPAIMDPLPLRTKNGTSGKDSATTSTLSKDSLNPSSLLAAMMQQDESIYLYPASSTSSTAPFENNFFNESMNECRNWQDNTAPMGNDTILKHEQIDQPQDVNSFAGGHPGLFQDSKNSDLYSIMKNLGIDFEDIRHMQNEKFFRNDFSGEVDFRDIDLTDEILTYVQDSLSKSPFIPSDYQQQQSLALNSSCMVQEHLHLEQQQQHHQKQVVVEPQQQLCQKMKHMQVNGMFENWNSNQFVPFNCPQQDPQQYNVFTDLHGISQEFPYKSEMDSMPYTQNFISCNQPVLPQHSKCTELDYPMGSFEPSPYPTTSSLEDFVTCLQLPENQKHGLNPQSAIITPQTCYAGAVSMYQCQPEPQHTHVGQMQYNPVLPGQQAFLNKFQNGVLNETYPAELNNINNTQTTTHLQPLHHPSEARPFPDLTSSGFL
Peroxisome proliferator-activated receptor gamma (Homo sapiens), sequence (P37231 whole entry, looked up): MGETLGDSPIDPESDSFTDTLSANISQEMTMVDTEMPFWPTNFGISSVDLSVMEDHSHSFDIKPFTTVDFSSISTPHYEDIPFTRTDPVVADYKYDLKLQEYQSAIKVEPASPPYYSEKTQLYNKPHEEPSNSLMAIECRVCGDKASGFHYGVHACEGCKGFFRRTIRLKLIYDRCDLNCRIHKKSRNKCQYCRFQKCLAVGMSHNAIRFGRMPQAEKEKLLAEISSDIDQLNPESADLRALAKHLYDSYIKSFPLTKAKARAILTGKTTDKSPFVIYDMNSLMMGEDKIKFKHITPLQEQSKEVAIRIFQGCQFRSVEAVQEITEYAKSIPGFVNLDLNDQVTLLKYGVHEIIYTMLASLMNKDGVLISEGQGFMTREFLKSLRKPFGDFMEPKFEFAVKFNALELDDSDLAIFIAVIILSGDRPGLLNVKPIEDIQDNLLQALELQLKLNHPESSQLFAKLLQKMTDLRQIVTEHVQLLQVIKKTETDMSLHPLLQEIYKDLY

O=C(c1ccc(Cl)cc1)c1ccc(Cl)cc1
not listed: [15] | [16] | [17] | [18] | [19] | [20]
inactive: all other assays above

OCCc1ccncc1
not listed: [10] | [19] | [20]
inactive: all other assays above

Nc1nc(Cl)nc2c1ncn2[C@H]1C[C@H](O)[C@@H](CO)O1
not listed: [4] | [11] | [17] | [19] | [20]
inactive: all other assays above

O=C(O)c1cccnc1Nc1cccc(C(F)(F)F)c1
active: [4] 11.9 µM
inactive: [1] | [2] | [3] | [7] | [15] | [9] | [17] | [11] | [18] | [13]

CC(=O)Oc1cccc2c1C(=O)c1c(OC(C)=O)cc(C(=O)O)cc1C2=O
inactive: [1] | [2] | [3] | [5] | [7] | [15] | [9] | [16] | [12]
active: [6] 15 µM

Clc1cc(Cl)c2c(c1)N=C1CCCCCN1C2
not listed: [4] | [11] | [16] | [20]
inactive: all other assays above

CCCCCO
not listed: [4] | [20]
inactive: all other assays above

CC(C)=CCCC(C)C=O (stereo unspecified)
not listed: [5] | [6] | [10] | [16] | [20]
inactive: all other assays above

CCCCCCCCCCCCSC#N
not listed: [15] | [16] | [17] | [18] | [19] | [20]
inactive: all other assays above

CC1=C(C)C(=O)C(C(CCCCCC(=O)O)c2ccccc2)=C(C)C1=O (stereo unspecified)
active: [19] 29.8 µM
not listed: [6] | [14] | [20]
inactive: all other assays above

O=C(O)c1ccncc1
not listed: [4] | [5] | [11] | [20]
inactive: all other assays above

CC(C)=CCC[C@H](C)CCO
not listed: [4] | [10] | [13] | [14] | [17] | [18] | [20]
inactive: all other assays above

N#CCCCC(C#N)CCC#N (stereo unspecified)
not listed: [4] | [5] | [13] | [14] | [17] | [18] | [20]
inactive: all other assays above

CCN(CCCCOC(=O)c1ccc(OC)c(OC)c1)C(C)Cc1ccc(OC)cc1 (stereo unspecified)
not listed: [10] | [11] | [13] | [16] | [17] | [18] | [19] | [20]
inactive: all other assays above

CCCC1CCCC(=O)O1 (stereo unspecified)
not listed: [9] | [13] | [14] | [16] | [17] | [18] | [19] | [20]
inactive: all other assays above

O=C(O)CCc1nc2ccccc2[nH]1
not listed: [4] | [13] | [14] | [17] | [18] | [20]
inactive: all other assays above

Cc1cc(C)c(C)c(O)c1
not listed: [6] | [16] | [17] | [18] | [20]
inactive: all other assays above

CC(=O)Nc1ccn(C2COC(COC(=O)c3ccccc3)O2)c(=O)n1 (stereo unspecified)
not listed: [4] | [10] | [11] | [14] | [17] | [18] | [19] | [20]
inactive: all other assays above

O=C(NC1CCN(CCc2c[nH]c3ccccc23)CC1)c1ccccc1
inactive: [1] | [3] | [5] | [7] | [8] | [15] | [9] | [16] | [11] | [12]
active: [2] 29.8 µM

Oc1ccc(CCNCCCCCCNCCc2ccccc2)cc1O
not listed: [4] | [9] | [13] | [15] | [19] | [20]
inactive: all other assays above

CC(Cc1ccccc1)(NC(=O)CN)c1ccccc1 (stereo unspecified)
not listed: [6] | [16] | [17] | [20]
inactive: all other assays above

O=C(Nc1ccc2c(c1)Cc1ccccc1-2)C(F)(F)F
active: [2] 61.1 µM
not listed: [4] | [6] | [10] | [16] | [19] | [20]
inactive: all other assays above

O=C(O)c1cc(C(=O)O)c(C(=O)O)cc1C(=O)O
not listed: [4] | [6] | [10] | [11] | [16] | [19] | [20]
inactive: all other assays above

Clc1nc2ccccc2nc1Cl
not listed: [4] | [15] | [17] | [18] | [19] | [20]
inactive: all other assays above

c1ccc(CCNc2nc(-c3ccccc3)cs2)cc1
active: [2] 15 µM
not listed: [6] | [11] | [17] | [18] | [20]
inactive: all other assays above

O=C(O)c1ccc2cc(O)ccc2c1
not listed: [2]
inactive: all other assays above

Cc1nc2sccn2c(=O)c1CCN1CCC(=C(c2ccc(F)cc2)c2ccc(F)cc2)CC1
inactive: [1] | [2] | [5] | [7] | [15] | [9] | [12]
active: [11] 26.6 µM

CCOCCn1c(N2CCCN(C)CC2)nc2ccccc21
not listed: [4] | [5] | [11] | [17] | [18] | [19] | [20]
inactive: all other assays above
